Cruzain inh Det = qHTS Assay for Promiscuous and Specific Inhibitors of Cruzain (with detergent). purified cruzain, Z-FR-AMC fluorescence, 0.01% Triton. Potency, µM, usual class: inhibitors. AID 1478, 2009. Cruzipain (Trypanosoma cruzi), P25779. 200,000 compounds, 0.43% hits; further: nearly all actives have a fitted effect of over 40% in size
Target sequence (P25779 123-467 limits assumed): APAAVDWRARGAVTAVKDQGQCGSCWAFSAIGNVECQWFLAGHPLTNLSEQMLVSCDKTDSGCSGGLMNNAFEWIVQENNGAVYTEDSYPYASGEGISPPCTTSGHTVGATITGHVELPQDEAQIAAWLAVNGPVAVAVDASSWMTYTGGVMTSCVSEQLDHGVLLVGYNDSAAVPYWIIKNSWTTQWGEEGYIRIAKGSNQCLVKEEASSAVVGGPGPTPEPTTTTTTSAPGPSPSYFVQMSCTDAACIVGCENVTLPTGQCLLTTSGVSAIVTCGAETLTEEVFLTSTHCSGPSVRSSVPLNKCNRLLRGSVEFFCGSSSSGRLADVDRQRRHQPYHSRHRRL
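Steps: dispense cruzain (1.5 nM final) in acetate buffer pH 5.5 with DTT and 0.01% Triton X-100; pin-transfer compounds; incubate 15 min RT; add Z-FR-AMC (2 uM final); read fluorescence every 30 s, using the 60 s intensity change.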
Cruzain inh noDet = qHTS Assay for Promiscuous and Specific Inhibitors of Cruzain (without detergent); Cruzipain (Trypanosoma cruzi), P25779; AID 1476, 2009; Potency, µM, usual class: inhibitors; 200,000 compounds, 2.3% hits; purified cruzain, Z-FR-AMC fluorescence, no detergent; further: nearly all actives have a fitted effect of over 40% in size
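Detergent-free condition (0.00005% Triton X-100) in acetate buffer pH 5.5 with DTT. 1.5 nM enzyme and compound were pre-mixed 15 min, then 2 uM Z-FR-AMC substrate added; reaction progress from fluorescence change between first and third reads (60 s).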
Hits are given with their value. Shown are actives, neighbours in structure and some others; about 2.5% of the full set was active somewhere. The call rests on the fitted dose curve; in most records, active means well fitted curve in the direction sought with a large enough effect; inconclusive means small, poorly fitted or top-dose-only effect, or another doubt; inactive means no such curve, though single readings can be large; an effect the other way counts as inactive or inconclusive.

How did COc1cc(OC)c(C2CC(=O)Nc3ccc4ccccc4c32)cc1OC (centres undefined) do in these assays?
Cruzain inh Det: inactive; Cruzain inh noDet: inactive

How did Cc1ccc(C(c2nnnn2C2CCCCC2)N2CCc3ccccc32)cc1 (centres undefined) do in these assays?
Cruzain inh Det: inactive; Cruzain inh noDet: 25µM

How did O=C(Cc1ccccc1)NC(=S)Nc1cc(C(F)(F)F)ccc1Cl do in these assays?
Cruzain inh Det: inactive; Cruzain inh noDet: inactive

What do the screens show for `Cc1ccc(C(=O)O[C@H](C(=O)O)[C@@H](OC(=O)c2ccc(C)cc2)C(=O)O)cc1` (tested in a mixture with another compound)?
Cruzain inh Det: inactive; Cruzain inh noDet: inactive

How did O=c1oc2ccc(Br)cc2cc1-c1csc(-c2ccc(Cl)cc2)n1 do in these assays?
Cruzain inh Det: inactive; Cruzain inh noDet: inactive

What do the screens show for `Cc1ccc(/C=C/c2onc(C)c2S(=O)(=O)N2CCC(C(=O)N3CCOc4ccccc43)CC2)cc1`?
Cruzain inh Det: inactive; Cruzain inh noDet: inactive

What do the screens show for `CCOC(=O)c1ccc(N2C(=O)c3[nH]nc(-c4ccccc4)c3C2c2ccc(CC)cc2)cc1` (centres undefined)?
Cruzain inh Det: inactive; Cruzain inh noDet: 12.6µM

Results for O=C(c1ccc(-c2ccc([N+](=O)[O-])cc2)o1)N1CCCCC1 ?
Cruzain inh Det: inactive; Cruzain inh noDet: inactive

How did Cc1cc(C)c(NS(=O)(=O)c2ccc(-c3coc(C)n3)cc2)c(C)c1 do in these assays?
Cruzain inh Det: inactive; Cruzain inh noDet: inactive

What do the screens show for `CCCCOC(=O)c1c(C)oc2c1cc(NS(=O)(=O)c1cc(OC)ccc1OC)c1ccccc12`?
Cruzain inh Det: inactive; Cruzain inh noDet: 12.6µM

Results for COc1ccc(C2c3c(ccc4ccccc34)Oc3ncn4nc(Cc5ccc(OC)c(OC)c5)nc4c32)cc1 (centres undefined) ?
Cruzain inh Det: inactive; Cruzain inh noDet: inactive

What do the screens show for `O=C(CSc1nc(-c2ccccc2)nc2c1Cc1ccccc1O2)Nc1ccccc1`?
Cruzain inh Det: inactive; Cruzain inh noDet: 25µM

Results for c1ccc(-c2cccc(N3CCC4(CCNCC4)CC3)c2)cc1 ?
Cruzain inh Det: inactive; Cruzain inh noDet: inactive

What do the screens show for `Cc1ccccc1NC(=O)Cn1cnc2c1c(=O)n(C)c(=O)n2C`?
Cruzain inh Det: inactive; Cruzain inh noDet: inactive

How did CCOc1c(Br)cc(C2C=C(C(=O)O)Nc3ncnn32)cc1OC (centres undefined) do in these assays?
Cruzain inh Det: inactive; Cruzain inh noDet: inactive

What do the screens show for `Cc1cccc(NC(=O)CSc2nc(-c3ccccc3)cn2-c2ccccc2)c1C`?
Cruzain inh Det: inactive; Cruzain inh noDet: inconclusive

How did O=C(O)c1ccc(COc2ccc3c4c(c(=O)oc3c2)CCC4)o1 do in these assays?
Cruzain inh Det: inactive; Cruzain inh noDet: inactive

How did CCS(=O)(=O)c1oc(-c2ccc(F)cc2)nc1S(=O)(=O)c1ccc(Br)cc1 do in these assays?
Cruzain inh Det: inactive; Cruzain inh noDet: inactive

How did CCOC(=O)c1[nH]c2c(c1Cc1ccccc1)C(=O)CC(c1ccc(OC)cc1)C2 (centres undefined) do in these assays?
Cruzain inh Det: inactive; Cruzain inh noDet: inactive

Results for CCOC(=O)C1=C(CSc2nc3ccccc3s2)NC(=O)NC1c1ccc(OC)cc1 (centres undefined) ?
Cruzain inh Det: inactive; Cruzain inh noDet: 25.1µM

What do the screens show for `COc1ccc(CNC(=O)COC(=O)c2cc(-c3ccc(Cl)s3)nc3ccccc23)cc1`?
Cruzain inh Det: inactive; Cruzain inh noDet: inactive

What do the screens show for `CCCSc1nc2c(cnn2-c2ccc(C)c(C)c2)c(=O)[nH]1`?
Cruzain inh Det: inactive; Cruzain inh noDet: inactive

Results for CC1(CN2CCC(n3c(=O)[nH]c4ccccc43)CC2)OCc2ccccc2-n2cccc21 (centres undefined) ?
Cruzain inh Det: inactive; Cruzain inh noDet: inactive

What do the screens show for `CCCN1CCN(C(=O)Cn2ncc3c4ccccc4n(Cc4cccc(Cl)c4)c3c2=O)CC1`?
Cruzain inh Det: inactive; Cruzain inh noDet: inactive

What do the screens show for `COc1cccc([C@@H]2Oc3ccc(OC)cc3C[C@H]2OC(=O)Nc2cc(OC)c(OC)c(OC)c2)c1`?
Cruzain inh Det: inactive; Cruzain inh noDet: inactive

How did Cc1cccc(N2CCN(C(=O)CCC(=O)NNc3nc4ccccc4c4nc(C)nn34)CC2C)c1 (centres undefined) do in these assays?
Cruzain inh Det: inactive; Cruzain inh noDet: inconclusive

Results for Nc1ncnc2c1ncn2[C@@H]1O[C@H](COP(=O)(O)OP(=O)(O)OP(=O)(O)OP(=O)(O)OC[C@@H]2O[C@H](n3cnc4c(N)ncnc43)[C@@H](O)[C@@H]2O)[C@H](O)[C@H]1O ?
Cruzain inh Det: inactive; Cruzain inh noDet: inactive

How did COc1cc(/C=C/C(=O)c2cccs2)cc(OC)c1OC do in these assays?
Cruzain inh Det: inactive; Cruzain inh noDet: inconclusive

What do the screens show for `O=C1OCCN1C(=O)[C@H]1[C@H](c2ccc(Cl)cc2)C(c2ccccc2)=NN1c1ccc(Br)cc1`?
Cruzain inh Det: inactive; Cruzain inh noDet: 11.2µM

What do the screens show for `Cc1ccccc1NC(=O)c1c(NC(=O)c2ccncc2)sc2c1CCC(C(C)(C)C)C2` (centres undefined)?
Cruzain inh Det: inactive; Cruzain inh noDet: inactive

What do the screens show for `O=C(/C=C/Nc1ccc(F)c(F)c1)c1ccc(Br)cc1`?
Cruzain inh Det: inactive; Cruzain inh noDet: 25µM

What do the screens show for `COc1cc(CN(C(=O)COc2ccc(C)c(C)c2)c2ccccn2)cc(OC)c1OC`?
Cruzain inh Det: inactive; Cruzain inh noDet: inconclusive

What do the screens show for `O=C(OCC1CCCO1)c1ccc2c(c1)N(Cc1ccccc1Cl)C(=O)c1ccccc1S2(=O)=O` (centres undefined)?
Cruzain inh Det: inactive; Cruzain inh noDet: inactive

Results for O=C(CNc1ccc2c(c1)OCO2)N/N=C\c1cn(Cc2ccccc2)c2ccccc12 ?
Cruzain inh Det: inactive; Cruzain inh noDet: 12.6µM

How did COc1ccccc1NC(=O)C1=C(C)Nc2nc(-c3cccs3)nn2C1c1cccnc1 (centres undefined) do in these assays?
Cruzain inh Det: inactive; Cruzain inh noDet: 16µM

How did Cc1ccc(N2CCN(C(=O)C3CCC(CNS(=O)(=O)c4ccc(Br)s4)CC3)CC2C)cc1 (centres undefined) do in these assays?
Cruzain inh Det: inactive; Cruzain inh noDet: inactive

Results for Cc1ccccc1Cn1c(SCc2ccc(C(=O)NCCc3ccccc3)cc2)nc2ccncc21 ?
Cruzain inh Det: inactive; Cruzain inh noDet: inactive

How did CCOc1ccc(/C=C/c2nc(C#N)c(NCc3ccccc3)o2)cc1 do in these assays?
Cruzain inh Det: inactive; Cruzain inh noDet: inactive

Results for O=C(Nc1cccc(NC(=O)c2ccc(-c3ccc(Br)cc3)o2)c1)c1ccco1 ?
Cruzain inh Det: inactive; Cruzain inh noDet: 32µM

Results for Cc1cccc(NS(=O)(=O)c2ccc3[nH]c(=O)[nH]c3c2)c1C ?
Cruzain inh Det: inactive; Cruzain inh noDet: inactive

How did Cc1ccc(-c2nc3ccccc3s2)cc1NC(=S)NC(=O)/C=C/c1ccco1 do in these assays?
Cruzain inh Det: inactive; Cruzain inh noDet: 16µM

How did COc1ccc(NCc2cc3cc4c(cc3n(CC(=O)Nc3ccc(C)cc3)c2=O)OCO4)cc1 do in these assays?
Cruzain inh Det: inactive; Cruzain inh noDet: 20µM

Results for Cc1nn2c(=O)cc(COC(=O)c3ccc(NC(=O)COc4ccc(Cl)cc4)cc3)nc2s1 ?
Cruzain inh Det: inactive; Cruzain inh noDet: inactive

Results for CCc1ccc(NC(=O)Cn2c(=O)n(CCCC(=O)NCc3ccccc3Cl)c(=O)c3ccccc32)cc1 ?
Cruzain inh Det: inactive; Cruzain inh noDet: inactive

How did CCN1CCN(C(=S)c2ccc(Br)cc2)CC1 do in these assays?
Cruzain inh Det: inactive; Cruzain inh noDet: inactive

How did O=C(O)C(=O)/C=C(\O)c1ccc(Br)cc1 do in these assays?
Cruzain inh Det: inactive; Cruzain inh noDet: inactive

Results for CSc1nnc2c3cc(C)ccc3n(Cc3ccccc3)c2n1 ?
Cruzain inh Det: inconclusive; Cruzain inh noDet: 25.1µM

Screening results: PubChem, National Center for Advancing Translational Sciences (NCATS)
